What all share (experiment): DAPPL (digital affinity profiling via proximity ligation, sequencing); 10 mM Tris-HCl pH 7.5, 50 mM NaCl, 1 mM DTT, 4% glycerol, room temperature, 30 min; GST-TFs on glutathione beads, 16-mer random dsDNA library, 0.1% formaldehyde crosslink after washing; high values mean tight binding
One assay has as its target T1, FEV (Homo sapiens, UniProt Q99581 1-238).
T1 sequence: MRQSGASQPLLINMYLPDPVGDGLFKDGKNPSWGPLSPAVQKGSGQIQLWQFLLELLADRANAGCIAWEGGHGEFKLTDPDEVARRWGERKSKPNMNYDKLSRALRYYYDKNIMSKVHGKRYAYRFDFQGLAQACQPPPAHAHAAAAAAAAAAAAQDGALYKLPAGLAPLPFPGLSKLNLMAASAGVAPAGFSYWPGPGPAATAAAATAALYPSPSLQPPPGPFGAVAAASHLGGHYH
The following applies: protein: recombinant; tags: N-terminal GST; dsDNA, one strand shown. The procedure, abridged: (§1)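 Yeast served to express human transcription factors as GST fusions, which were then captured on glutathione beads and labelled with DNA barcodes. Pooled with a tag-only sample, they were incubated with 200 nmole of a 16-mer random double-stranded DNA library for 30 min at room temperature in Tris/NaCl/DTT/glycerol buffer, washed, crosslinked with 0.1% formaldehyde, ligated by proximity, amplified by PCR and sequenced. Dividing each hexamer's read frequency for a factor by its frequency for the tag-only sample gives the binding signal.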

The next assay deals with ETV5 (Homo sapiens, UniProt P41161 1-510). The following applies: protein: recombinant; tags: N-terminal GST; dsDNA, one strand shown. In outline: as §1
Another assay deals with HSF1 (Homo sapiens, UniProt Q00613 1-529). Conditions: protein: recombinant; tags: N-terminal GST; chain copies: 3; dsDNA, one strand shown. The procedure, abridged:
as §1

The next assay deals with T2, SPIC (Homo sapiens, UniProt Q8N5J4 1-248).
T2 sequence: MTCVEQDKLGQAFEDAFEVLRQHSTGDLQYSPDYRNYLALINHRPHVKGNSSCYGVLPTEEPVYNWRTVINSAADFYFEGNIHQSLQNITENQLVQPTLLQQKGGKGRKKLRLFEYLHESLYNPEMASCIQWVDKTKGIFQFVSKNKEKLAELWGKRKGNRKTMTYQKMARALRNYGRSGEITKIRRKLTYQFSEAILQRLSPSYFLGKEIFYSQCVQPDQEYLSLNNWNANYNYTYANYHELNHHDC
Conditions: protein: recombinant; tags: N-terminal GST; dsDNA, one strand shown. In outline: as §1

The target in another assay is ELF4 (Homo sapiens, UniProt Q99607 1-663). The following applies: protein: recombinant; tags: N-terminal GST; dsDNA, one strand shown. In outline:
as §1

The target in another assay is T3, ELK4 (Homo sapiens, UniProt P28324-2 1-405).
T3 sequence: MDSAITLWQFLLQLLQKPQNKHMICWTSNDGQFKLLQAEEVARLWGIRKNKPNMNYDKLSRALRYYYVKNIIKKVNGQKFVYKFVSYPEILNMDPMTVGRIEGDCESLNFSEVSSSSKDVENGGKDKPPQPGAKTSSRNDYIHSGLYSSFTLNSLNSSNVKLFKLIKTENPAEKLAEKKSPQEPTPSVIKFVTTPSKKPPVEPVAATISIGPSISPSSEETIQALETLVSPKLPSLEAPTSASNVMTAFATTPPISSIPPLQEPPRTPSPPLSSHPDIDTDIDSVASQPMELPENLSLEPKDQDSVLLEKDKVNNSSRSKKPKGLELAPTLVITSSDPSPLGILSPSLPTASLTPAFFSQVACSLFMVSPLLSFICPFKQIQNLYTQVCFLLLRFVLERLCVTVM
The following applies: protein: recombinant; tags: N-terminal GST; dsDNA, one strand shown. The procedure, abridged: as §1

The target of a further assay is T4, ETV2 (Homo sapiens, UniProt O00321 1-342).
T4 sequence: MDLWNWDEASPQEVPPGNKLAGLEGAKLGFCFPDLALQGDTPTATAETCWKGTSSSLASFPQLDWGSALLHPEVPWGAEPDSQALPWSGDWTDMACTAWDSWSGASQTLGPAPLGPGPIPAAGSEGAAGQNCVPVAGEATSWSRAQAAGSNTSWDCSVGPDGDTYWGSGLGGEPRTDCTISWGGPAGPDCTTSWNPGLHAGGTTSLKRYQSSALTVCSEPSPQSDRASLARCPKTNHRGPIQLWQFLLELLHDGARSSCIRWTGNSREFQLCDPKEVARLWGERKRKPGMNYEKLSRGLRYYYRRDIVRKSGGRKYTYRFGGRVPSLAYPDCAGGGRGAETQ
Conditions: protein: recombinant; tags: N-terminal GST; dsDNA, one strand shown. The procedure, abridged:
as §1

A further assay has as its target T5, ELF3 (Homo sapiens, UniProt P78545 1-371).
T5 sequence: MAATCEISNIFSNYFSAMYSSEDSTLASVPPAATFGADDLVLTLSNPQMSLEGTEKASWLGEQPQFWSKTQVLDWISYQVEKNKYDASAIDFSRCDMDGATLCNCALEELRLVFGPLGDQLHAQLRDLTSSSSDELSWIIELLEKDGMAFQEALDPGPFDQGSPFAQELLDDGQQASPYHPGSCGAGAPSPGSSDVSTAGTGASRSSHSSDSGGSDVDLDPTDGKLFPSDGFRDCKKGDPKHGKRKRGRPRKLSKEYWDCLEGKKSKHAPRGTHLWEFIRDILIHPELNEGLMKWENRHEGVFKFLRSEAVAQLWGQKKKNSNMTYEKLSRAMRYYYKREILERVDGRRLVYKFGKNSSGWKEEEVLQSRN
The following applies: protein: recombinant; tags: N-terminal GST; dsDNA, one strand shown. The procedure, abridged:
as §1

For another assay, the target named is CRX (Homo sapiens, UniProt O43186 1-299). Conditions: protein: recombinant; tags: N-terminal GST; dsDNA, one strand shown. In outline:
as §1

In another assay the target is ETV1 (Homo sapiens, UniProt P50549 1-477). Conditions: protein: recombinant; tags: N-terminal GST; dsDNA, one strand shown. The procedure, abridged:
as §1

In publication PMC7862700, “An all-to-all approach to the identification of sequence-specific readers for epigenetic DNA modifications on cytosine” one finds binding signal data, which are given here for 7 sequences.

Sequence of HSF1 (Q00613 whole entry): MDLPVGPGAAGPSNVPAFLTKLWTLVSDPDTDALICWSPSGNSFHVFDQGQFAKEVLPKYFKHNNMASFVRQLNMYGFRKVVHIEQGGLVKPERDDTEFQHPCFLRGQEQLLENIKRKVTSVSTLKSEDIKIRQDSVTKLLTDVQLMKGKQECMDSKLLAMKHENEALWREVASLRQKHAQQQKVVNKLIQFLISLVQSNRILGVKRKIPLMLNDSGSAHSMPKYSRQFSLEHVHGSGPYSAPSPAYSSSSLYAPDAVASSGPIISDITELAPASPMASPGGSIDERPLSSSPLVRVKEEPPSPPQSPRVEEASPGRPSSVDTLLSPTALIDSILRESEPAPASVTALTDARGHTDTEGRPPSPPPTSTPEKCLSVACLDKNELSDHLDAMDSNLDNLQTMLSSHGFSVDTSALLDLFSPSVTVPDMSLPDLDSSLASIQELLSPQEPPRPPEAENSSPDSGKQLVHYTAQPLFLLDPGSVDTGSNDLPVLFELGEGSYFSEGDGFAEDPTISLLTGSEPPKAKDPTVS
Sequence of ETV5 (P41161 whole entry): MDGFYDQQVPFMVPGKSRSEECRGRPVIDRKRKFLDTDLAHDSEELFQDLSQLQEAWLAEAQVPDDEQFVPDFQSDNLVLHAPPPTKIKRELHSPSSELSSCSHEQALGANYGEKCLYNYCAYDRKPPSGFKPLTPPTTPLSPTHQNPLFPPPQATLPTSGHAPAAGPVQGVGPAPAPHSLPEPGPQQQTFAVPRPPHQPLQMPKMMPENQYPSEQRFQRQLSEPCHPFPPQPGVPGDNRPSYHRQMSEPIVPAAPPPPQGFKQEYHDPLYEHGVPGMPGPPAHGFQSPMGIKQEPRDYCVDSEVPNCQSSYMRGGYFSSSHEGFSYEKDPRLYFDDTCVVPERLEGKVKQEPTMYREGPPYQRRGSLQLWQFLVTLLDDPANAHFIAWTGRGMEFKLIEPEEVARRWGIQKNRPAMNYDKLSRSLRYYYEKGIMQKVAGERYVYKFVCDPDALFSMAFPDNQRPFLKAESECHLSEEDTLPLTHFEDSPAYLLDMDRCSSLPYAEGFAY
Sequence of ETV1 (P50549 whole entry): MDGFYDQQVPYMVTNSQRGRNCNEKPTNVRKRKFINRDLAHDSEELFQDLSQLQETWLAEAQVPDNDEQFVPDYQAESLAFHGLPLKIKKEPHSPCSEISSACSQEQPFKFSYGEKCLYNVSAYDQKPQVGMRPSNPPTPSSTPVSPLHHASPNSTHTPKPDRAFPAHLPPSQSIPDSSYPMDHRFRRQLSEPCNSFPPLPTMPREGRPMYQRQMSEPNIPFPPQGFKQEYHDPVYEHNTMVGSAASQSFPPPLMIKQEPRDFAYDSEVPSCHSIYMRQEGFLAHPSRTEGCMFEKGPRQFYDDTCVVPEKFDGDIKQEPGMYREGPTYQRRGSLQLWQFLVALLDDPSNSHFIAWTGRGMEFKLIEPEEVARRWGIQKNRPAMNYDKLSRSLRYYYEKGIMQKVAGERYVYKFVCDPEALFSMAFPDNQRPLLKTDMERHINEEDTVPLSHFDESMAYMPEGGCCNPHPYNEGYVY
Sequence of CRX (O43186 whole entry): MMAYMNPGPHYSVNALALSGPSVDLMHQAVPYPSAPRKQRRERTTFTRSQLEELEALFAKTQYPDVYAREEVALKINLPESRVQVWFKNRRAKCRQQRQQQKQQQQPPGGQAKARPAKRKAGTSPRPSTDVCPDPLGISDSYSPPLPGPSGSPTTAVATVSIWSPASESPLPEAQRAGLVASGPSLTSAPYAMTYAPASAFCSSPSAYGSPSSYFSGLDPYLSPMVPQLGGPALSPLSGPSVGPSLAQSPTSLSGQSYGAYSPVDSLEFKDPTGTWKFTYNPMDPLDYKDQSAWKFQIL
Sequence of ELF4 (Q99607 whole entry): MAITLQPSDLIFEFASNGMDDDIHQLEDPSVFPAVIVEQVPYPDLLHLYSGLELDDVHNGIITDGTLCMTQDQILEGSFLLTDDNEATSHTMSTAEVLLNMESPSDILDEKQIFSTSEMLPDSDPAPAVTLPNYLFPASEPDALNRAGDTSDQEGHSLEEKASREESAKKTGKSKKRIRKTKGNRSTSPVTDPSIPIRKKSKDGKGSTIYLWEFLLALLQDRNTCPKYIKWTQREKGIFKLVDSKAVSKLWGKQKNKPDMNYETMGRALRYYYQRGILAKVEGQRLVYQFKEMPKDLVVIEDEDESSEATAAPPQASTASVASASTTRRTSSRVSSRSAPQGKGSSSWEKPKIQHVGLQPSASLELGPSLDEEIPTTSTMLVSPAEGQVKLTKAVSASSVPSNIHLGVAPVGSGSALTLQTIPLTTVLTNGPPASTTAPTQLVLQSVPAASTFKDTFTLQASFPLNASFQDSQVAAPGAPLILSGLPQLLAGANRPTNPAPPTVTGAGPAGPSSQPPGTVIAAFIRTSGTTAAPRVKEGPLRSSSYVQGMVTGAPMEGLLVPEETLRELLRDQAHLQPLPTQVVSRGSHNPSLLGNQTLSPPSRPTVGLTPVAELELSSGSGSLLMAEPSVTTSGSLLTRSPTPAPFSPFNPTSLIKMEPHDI

Take CAAAAT: the binding signal with FEV was 1.17 fold enrichment (6-mer frequency, TF over GST control); with ETV5, 1.22 fold enrichment (6-mer frequency, TF over GST control); with HSF1, 1.2 fold enrichment (6-mer frequency, TF over GST control); with SPIC, 1.16 fold enrichment (6-mer frequency, TF over GST control); in the assay with ELF4, 1.25 fold enrichment (6-mer frequency, TF over GST control); with ELK4, 1.23 fold enrichment (6-mer frequency, TF over GST control). Moreover, the binding signal in the assay with ETV2 was 1.28 fold enrichment (6-mer frequency, TF over GST control); with ELF3 it was 1.2 fold enrichment (6-mer frequency, TF over GST control); with CRX, 1.22 fold enrichment (6-mer frequency, TF over GST control); with ETV1 it was 1.25 fold enrichment (6-mer frequency, TF over GST control).

TTATGT: the binding signal was 1.15 fold enrichment (6-mer frequency, TF over GST control) with FEV; 1.38 fold enrichment (6-mer frequency, TF over GST control) with ETV5; 1.63 fold enrichment (6-mer frequency, TF over GST control) in the assay with HSF1; 1.17 fold enrichment (6-mer frequency, TF over GST control) in the assay with SPIC; 1.38 fold enrichment (6-mer frequency, TF over GST control) with ELF4; 1.38 fold enrichment (6-mer frequency, TF over GST control) in the assay with ELK4. In addition, the binding signal with ETV2 was 1.13 fold enrichment (6-mer frequency, TF over GST control); with ELF3, 1.41 fold enrichment (6-mer frequency, TF over GST control); with CRX it was 2.24 fold enrichment (6-mer frequency, TF over GST control); in the assay with ETV1, 1.29 fold enrichment (6-mer frequency, TF over GST control).

Regarding ACTTCA, the binding signal is 1.38 fold enrichment (6-mer frequency, TF over GST control) with FEV; 1.42 fold enrichment (6-mer frequency, TF over GST control) with ETV5; 1.18 fold enrichment (6-mer frequency, TF over GST control) with HSF1; 1.55 fold enrichment (6-mer frequency, TF over GST control) with SPIC; 1.33 fold enrichment (6-mer frequency, TF over GST control) in the assay with ELF4; 1.56 fold enrichment (6-mer frequency, TF over GST control) in the assay with ELK4. Also, the binding signal with ETV2 is 1.37 fold enrichment (6-mer frequency, TF over GST control); in the assay with ELF3 it was 1.44 fold enrichment (6-mer frequency, TF over GST control); in the assay with CRX it was 1.17 fold enrichment (6-mer frequency, TF over GST control); with ETV1, 1.48 fold enrichment (6-mer frequency, TF over GST control).

On to CTAGTT, for which the binding signal with FEV is 1.23 fold enrichment (6-mer frequency, TF over GST control); with ETV5, 1.31 fold enrichment (6-mer frequency, TF over GST control); with HSF1 it was 1.51 fold enrichment (6-mer frequency, TF over GST control); in the assay with SPIC it was 1.47 fold enrichment (6-mer frequency, TF over GST control); in the assay with ELF4, 1.35 fold enrichment (6-mer frequency, TF over GST control); with ELK4, 1.54 fold enrichment (6-mer frequency, TF over GST control). Further, the binding signal is 1.32 fold enrichment (6-mer frequency, TF over GST control) with ETV2; 1.38 fold enrichment (6-mer frequency, TF over GST control) with ELF3; 1.16 fold enrichment (6-mer frequency, TF over GST control) in the assay with CRX; 1.35 fold enrichment (6-mer frequency, TF over GST control) in the assay with ETV1.

CTACGC: the binding signal in the assay with FEV is 1.62 fold enrichment (6-mer frequency, TF over GST control); with ETV5, 1.6 fold enrichment (6-mer frequency, TF over GST control); with HSF1, 1.39 fold enrichment (6-mer frequency, TF over GST control); in the assay with SPIC it was 1.36 fold enrichment (6-mer frequency, TF over GST control); with ELF4, 1.51 fold enrichment (6-mer frequency, TF over GST control); with ELK4, 1.6 fold enrichment (6-mer frequency, TF over GST control). In addition, the binding signal with ETV2 is 1.57 fold enrichment (6-mer frequency, TF over GST control); in the assay with ELF3, 1.57 fold enrichment (6-mer frequency, TF over GST control); with CRX, 1.38 fold enrichment (6-mer frequency, TF over GST control); with ETV1, 1.55 fold enrichment (6-mer frequency, TF over GST control).

Consider TGTTCT, for which the binding signal with FEV is 1.28 fold enrichment (6-mer frequency, TF over GST control); with ETV5 it was 1.32 fold enrichment (6-mer frequency, TF over GST control); with HSF1, 2.8 fold enrichment (6-mer frequency, TF over GST control); with SPIC, 1.45 fold enrichment (6-mer frequency, TF over GST control); in the assay with ELF4, 1.42 fold enrichment (6-mer frequency, TF over GST control); with ELK4 it was 1.3 fold enrichment (6-mer frequency, TF over GST control). For the same sequence, the binding signal in the assay with ETV2 is 1.23 fold enrichment (6-mer frequency, TF over GST control); with ELF3 it was 1.38 fold enrichment (6-mer frequency, TF over GST control); with CRX, 1.45 fold enrichment (6-mer frequency, TF over GST control); with ETV1, 1.39 fold enrichment (6-mer frequency, TF over GST control).

For the sequence TAGTTA, the binding signal was 1.07 fold enrichment (6-mer frequency, TF over GST control) with FEV; 1.19 fold enrichment (6-mer frequency, TF over GST control) with ETV5; 1.26 fold enrichment (6-mer frequency, TF over GST control) with HSF1; 1.11 fold enrichment (6-mer frequency, TF over GST control) with SPIC; 1.15 fold enrichment (6-mer frequency, TF over GST control) with ELF4; 1.26 fold enrichment (6-mer frequency, TF over GST control) in the assay with ELK4. The binding signal in the assay with ETV2 is 1.09 fold enrichment (6-mer frequency, TF over GST control); with ELF3 it was 1.29 fold enrichment (6-mer frequency, TF over GST control); in the assay with CRX, 1.54 fold enrichment (6-mer frequency, TF over GST control); in the assay with ETV1, 1.05 fold enrichment (6-mer frequency, TF over GST control).
